# GDH-TPI inh: GDH-TPI coupled enzyme inhibition counter-screen; GDH-TPI coupled enzyme counterscreen, NADH absorbance; inhibition, % at 4.8 µM; 360,000 tested, 1.2% active; AID 588335; in the data active = inhibition above about 30%;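 note: 0% = DMSO wells and 100% = wells lacking the enzyme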
# FadD28 FP inh: blocks FadD28 binding to the bisubstrate probe; 360,000 tested, 0.22% active; inhibition, % at 12.5 µM; fluorescence polarization; in the data active = inhibition above about 8.5%, passing the limit was not always enough; inconclusive = no clear call, values can overlap the other calls
# Mtb hypoxia rep: reduces hypoxia-regulated biosensor signal in M. tuberculosis; M. tuberculosis hypoxia-regulated fluorescent reporter, fluorescence; 300,000 tested, 0.1% active; fluorescence inhibition, % (concentration not given with the values); AID 1159583; in the data active = fluorescence inhibition mostly above about 23%, no sharp cut-off; inactive = mostly below about 17%
# FBA Mtb inh: Mtb fructose-bisphosphate aldolase inhibition; P9WQA3; purified M. tuberculosis FBA, fluorescence read-out; inhibition, % at 1 µM; 360,000 tested, 2.3% active; in the data active = inhibition above about 27%;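 note: 0% = vehicle and 100% = reference inhibitor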
# Target sequence (P9WQA3 whole entry, looked up): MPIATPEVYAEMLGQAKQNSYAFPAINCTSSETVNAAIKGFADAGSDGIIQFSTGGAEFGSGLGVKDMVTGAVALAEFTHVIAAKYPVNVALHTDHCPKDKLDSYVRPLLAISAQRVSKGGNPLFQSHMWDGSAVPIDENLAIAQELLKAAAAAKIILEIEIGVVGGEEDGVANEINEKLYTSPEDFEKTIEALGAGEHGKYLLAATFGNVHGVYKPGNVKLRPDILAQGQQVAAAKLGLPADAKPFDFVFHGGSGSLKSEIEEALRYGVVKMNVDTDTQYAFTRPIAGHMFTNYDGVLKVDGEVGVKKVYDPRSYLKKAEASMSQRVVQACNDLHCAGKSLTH
# BioA inh: BioA (M. tuberculosis) enzyme inhibition. inhibition, % at 9.99 µM. 360,000 tested, 0.096% active. purified M. tuberculosis BioA enzyme, plate reader; in the data active = inhibition above about 40%; inconclusive = no clear call, values can overlap the other calls
# Numbers without * were called inactive; ? = inconclusive; . = not tested or not shown; + = active, no number. The list is not random: actives were taken first. Their share in the collection is about 2.9%.
SMILES,GDH-TPI inh,FadD28 FP inh,Mtb hypoxia rep,FBA Mtb inh,BioA inh
C#CCOCCOCCOCCNc1nc(N2CCN(C(=O)C(CCCCN)n3cc(C(N)CO)nn3)CC2)nc(N2CCN(C(=O)C(CCC(=O)O)n3cc(C(N)C(C)CC)nn3)CC2)n1 (stereo not given),.,.,6,.,.
O=C(O)COc1ccc2nsnc2c1Cl,6,-3,.,42*,1
C(=N\n1cnnc1)/c1cn(Cc2ccccc2)c2ccccc12,31*,-10,.,-2,4
COc1cccc(OC)c1C(=O)Nc1nnc(-c2cccs2)s1,29,-4,3,13,0
Cc1[nH]c2ccccc2c1/C=N/NC(=O)c1cc(C(C)C)[nH]n1,47*,0,.,2,.
Cc1ccc(-c2ccc(/C=N/n3cnnc3)o2)cc1Cl,36*,-6,.,7,-1
CCC1=NN2C(=N)/C(=C\c3ccc(SCc4ccco4)o3)C(=O)N=C2S1,22,11*,-2,-11,-7
COc1cc(N2Cc3ccccc3C2)ccc1C=O,34*,-1,5,2,2
Cc1ccc(S(=O)(=O)c2c(N)n(CCN3CCOCC3)c3nc4ccccc4nc23)cc1C,14,0,.,15,-2
COc1ccc(OC)c(S(=O)(=O)CC(=O)c2cc3ccc(OC)cc3oc2=O)c1,8,0,7,3,-6
C(=N\Nc1nc2ccccc2s1)/c1cccs1,42*,1,.,0,-4
CC1CC(C)C[N+](=C2C=C(N3CCCC3)CC(C)(C)C2)C1 (stereo not given),29,2,21,2,.
CN1C(=O)c2cc(NC(=O)C3CCOCC3)ccc2OC[C@@H]2O[C@H](CC(=O)NCCc3ccncc3)CC[C@@H]21,.,.,.,.,-2
Cc1cc(C)nc(NS(=O)(=O)c2ccc(NC(=O)c3nn(-c4ccccc4)ccc3=O)cc2)n1,28,-5,20,-7,5
c1csc(-c2nc3nc4ccccc4nc3n2Cc2ccc3c(c2)OCO3)c1,25,-2,10,2,-2
COc1ccccc1N1CCN(C2CCCN(S(=O)(=O)c3ccccc3)C2)CC1 (stereo not given),10,-1,-10,163*,2
CCC(=O)Nc1ccc2oc(-c3cccc(C)c3)nc2c1,5,-4,15,139*,0
CN(C)c1ccc(C=NNC(=O)c2ccc3c(c2)OCO3)cc1,.,.,5,.,.
O=C(/C=C/c1ccc2c(c1)OCO2)c1ccc(O)cc1O,40*,0,-4,-10,-3
CC(=O)Nc1ccc(/C=C/c2ccc3cccc([N+](=O)[O-])c3n2)cc1,40*,-3,5,-2,-1
CCOc1ccc(C2CC=C(C(=O)O)C(c3ccc(F)cc3)N2S(=O)(=O)c2ccc(C)cc2)cc1 (stereo not given),.,.,6,.,.
CC(NC(=O)c1cc2c(=O)n3ccccc3nc2n(CC2CCCO2)c1=N)c1ccccc1 (stereo not given),18,0,-16,+,0
Cc1ccc(SCC(=O)OCC(=O)N(CCC#N)c2ccccc2)cc1C,1,-5,-2,-2,0
Cn1cncc1C#Cc1ccc2cc(CCCO)oc(=O)c2c1,34*,-1,9,47*,-1
C(=N\n1cncn1)/c1ccc(N2CCOCC2)cc1,46*,-1,.,-3,1
SMILES,GDH-TPI inh,FadD28 FP inh,Mtb hypoxia rep,FBA Mtb inh,BioA inh
CN1c2ccc(-c3ccc(C#N)cc3)cc2[C@H]2[C@H](CCN2C(=O)C2CCCCC2)[C@@H]1CO,.,.,.,.,1
Cc1ccc(S(=O)(=O)Nc2ccc3c(c2)C(=O)N([C@@H](C)CO)C[C@@H](C)[C@H](CN(C)C)O3)cc1,.,.,.,.,-4
O=C1c2cc(O)c(O)cc2OC(c2ccc(O)c(O)c2)C1O (stereo not given),32*,-3,17,-6,.
CN(C)CCCNC(=O)C[C@@H]1C=C[C@H](NC(=O)c2ccccc2F)[C@@H](CO)O1,.,.,.,.,-1
CCOc1ccc(-n2c(C)cc(/C=N/Nc3nc(C)cc(=O)[nH]3)c2C)cc1,36*,-3,.,3,0
COCCCn1c(C)nc2c(c1=O)c1nc3ccccc3nc1n2CCc1ccccc1,20,-3,14,36*,0
COc1ccc(CN(C)C[C@H]2OCCCC[C@H](C)Oc3ccc(NS(=O)(=O)c4cccs4)cc3C(=O)N([C@@H](C)CO)C[C@@H]2C)cc1,.,.,.,.,-2
CC(=NNc1nc(N)cc(Cl)n1)c1ccc(Cl)c(Cl)c1,.,.,-9,.,.
CCN1C(=O)[C@@H]2[C@@H](c3ccc(-c4cc(C(C)=O)cs4)cc3)N3CCC[C@@]3(C(=O)OC)[C@@H]2C1=O,36*,-3,.,10,4
O=C1NC(=NCc2ccccc2)S/C1=C\c1ccccc1,43*,0,.,-2,-2
O=C(NC1Cc2ccccc2C1)[C@H]1N[C@H]2c3ccc(C4=CCCCC4)c(=O)n3C[C@H]2[C@@H]1CO,.,.,.,.,-2
O=C(Nc1ncc2c(n1)-c1ccccc1CC2)C1CC1,-3,3,6,1,.
COc1ccc2nc(-c3ccc(N)cc3)[nH]c2c1,30,-3,.,+,3
N#Cc1nc(-c2cccs2)oc1NCc1ccc(Cl)cc1,7,0,.,+,.
O=c1[nH]c2ccccc2nc1N1CCOCC1,26,0,.,-2,-2
COc1ccc(/C=N/NC(=O)c2ccc(Cn3cc([N+](=O)[O-])cn3)o2)cc1O,37*,-3,.,0,-1
COc1ccc(/C=N/Nc2cc(C)nc3ccc(OC)cc23)c(OC)c1,12,4,.,144*,1
O=C(/C=C1\NC2(CCCC2)Cc2ccccc21)C(=O)NN=Cc1ccccc1O,.,.,4,.,.
O=C(COC(=O)c1cc(-c2cccs2)nc2ccccc12)NCc1ccco1,8,-7,.,45*,.
FC(F)(F)c1cnc(N/N=C/c2ccncc2)c(Cl)c1,57*,-1,.,0,.
C[C@@H]1CN([C@@H](C)CO)C(=O)CCCn2nncc2CO[C@@H]1CN(C)Cc1ccc(-c2ccccc2)cc1,.,.,.,.,1
Cc1ccsc1/C=N/NC(=O)c1sccc1C,15,-6,.,-4,-1
O=C(Nc1ccc(Cl)c(Cl)c1)N[C@@H]1CC[C@H](CCn2cc(C3CC3)nn2)O[C@@H]1CO,.,.,.,.,4
COCCNC(=O)CSc1nc2cc(OC)c(OC)cc2c(=O)n1CCC1=CCCCC1,8,-1,9,-1,1
O=c1[nH]c(-[n+]2ccc3ccccc3c2)c(/C=N/N=C(\[O-])c2ccccc2)s1,31*,-2,.,3,3
SMILES,GDH-TPI inh,FadD28 FP inh,Mtb hypoxia rep,FBA Mtb inh,BioA inh
COc1cc(/C=C2\SC(=O)NC2=O)ccc1Oc1ccc([N+](=O)[O-])cn1,36*,-6,14,-1,-4
O=C(c1cc2c(s1)-c1ccccc1OC2)N1CCC2(CC1)OCCO2,40*,-3,6,+,0
Cc1ccc(N/C=C2\C(=O)N(c3ccc(F)cc3F)C(c3cccnc3)S2(=O)=O)cc1 (stereo not given),66*,-2,-8,3,.
CC(=O)C(=NNc1ccccc1)Oc1ccc([N+](=O)[O-])cc1,.,.,6,.,.
C[C@@H]1CN([C@@H](C)CO)S(=O)(=O)c2ccc(C#CC(C)(C)O)cc2O[C@H]1CN(C)Cc1ccc(-c2ccccc2)cc1,.,.,.,.,-3
C[C@@H]1CN([C@H](C)CO)C(=O)c2cc(N(C)C)ccc2O[C@@H](C)CCCCO[C@@H]1CN(C)Cc1ccc(C(F)(F)F)cc1,.,.,.,.,0
